# Data from PubChem BioAssay AID1159580 (chemical genetic matrix, 2015).
# Several values for one entry are separate records, joined by “and”; a condition that tells them apart may be missing. Identical values can stand only once. The campaign covered roughly 5,500 compounds. About 2,000 (36%) were called active. Another 18% or so got no clear call; they are omitted. The list shows a part of the results. Unmarked numbers belong to inactive results. Rule as the data show it: active = normalized growth mostly below about 0.91 (no sharp cut-off); inconclusive = no clear call, values can overlap the other calls; inactive = mostly above about 0.92.
# Test: chemical genetic growth profiling, strain panel (AID 1159580);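 also: tested at 20 µM; growth read once vehicle control cultures reached saturation at 30 °C; 1 = growth at the plate median or of vehicle wells; lower values mean less growth of the strain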
# Details: S. cerevisiae deletion strains, growth OD
smiles,measurement,setting,value
COc1ccc(-c2coc3cc(O)ccc3c2=O)cc1,normalized growth,"locus YAL021C, strain ccr4, active compounds read low",1
same,normalized growth,"locus YAL026C, strain drs2, active compounds read low",0.943
same,normalized growth,"locus YAL030W, strain snc1, active compounds read low",0.986
same,normalized growth,"locus YBL061C, strain skt5, active compounds read low",0.983
same,normalized growth,"locus YBR009C, strain hhf1, active compounds read low",0.953
same,normalized growth,"locus YBR021W, strain FUR4, active compounds read low",0.751 (active)
same,normalized growth,"locus YBR023C, strain chs3, active compounds read low",0.98
same,normalized growth,"locus YBR171W, strain sec66, active compounds read low",0.973
same,normalized growth,"locus YBR229C, strain ROT2, active compounds read low",0.967
same,normalized growth,"locus YBR231C, strain swc5, active compounds read low",0.964
same,normalized growth,"locus YBR279W, strain paf1, active compounds read low",0.993
same,normalized growth,"locus YCL011C, strain gbp2, active compounds read low",0.965
same,normalized growth,"locus YCL016C, strain dcc1, active compounds read low",0.974
same,normalized growth,"locus YCL029C, strain bik1, active compounds read low",0.949
same,normalized growth,"locus YCL061C, strain MRC1, active compounds read low",0.959
same,normalized growth,"locus YCL069W, strain vba3, active compounds read low",0.98
same,normalized growth,"locus YCR088W, strain abp1, active compounds read low",0.982
same,normalized growth,"locus YDL005C, strain med2, active compounds read low",0.982
same,normalized growth,"locus YDL035C, strain GPR1, active compounds read low",0.933
same,normalized growth,"locus YDL040C, strain nat1, active compounds read low",0.985
same,normalized growth,"locus YDL074C, strain BRE1, active compounds read low",0.839
same,normalized growth,"locus YDL101C, strain DUN1, active compounds read low",0.916
same,normalized growth,"locus YDL185W, strain tfp1, active compounds read low",0.964
same,normalized growth,"locus YDL192W, strain arf1, active compounds read low",0.912 (active)
same,normalized growth,"locus YDR001C, strain nth1, active compounds read low",0.978
same,normalized growth,"locus YDR069C, strain doa4, active compounds read low",1.01
same,normalized growth,"locus YDR101C, strain arx1, active compounds read low",0.941
same,normalized growth,"locus YDR137W, strain rgp1, active compounds read low",0.906
same,normalized growth,"locus YDR159W, strain sac3, active compounds read low",0.955
same,normalized growth,"locus YDR162C, strain NBP2, active compounds read low",0.894
same,normalized growth,"locus YDR195W, strain ref2",1.13
same,normalized growth,"locus YDR297W, strain sur2, active compounds read low",0.978
same,normalized growth,"locus YDR318W, strain mcm21, active compounds read low",0.896 (active)
same,normalized growth,"locus YDR334W, strain swr1, active compounds read low",0.989
same,normalized growth,"locus YDR335W, strain msn5, active compounds read low",0.99
same,normalized growth,"locus YDR388W, active compounds read low",0.964
same,normalized growth,"locus YDR392W, strain spt3, active compounds read low",0.726 (active)
same,normalized growth,"locus YDR502C, strain sam2, active compounds read low",0.878 (active)
same,normalized growth,"locus YEL003W, strain gim4, active compounds read low",0.977
same,normalized growth,"locus YEL037C, strain rad23, active compounds read low",0.983
same,normalized growth,"locus YEL061C, strain CIN8 (second series), active compounds read low",0.986
same,normalized growth,"locus YER015W, strain faa2, active compounds read low",0.989
same,normalized growth,"locus YER016W, strain bim1, active compounds read low",0.979
same,normalized growth,"locus YER110C, active compounds read low",0.974
same,normalized growth,"locus YER111C, strain swi4, active compounds read low",0.992
same,normalized growth,"locus YER155C, strain BEM2 (second series), active compounds read low",0.907
same,normalized growth,"locus YER155C, strain BEM2, active compounds read low",0.962
same,normalized growth,"locus YER167W, strain BCK2, active compounds read low",0.973
same,normalized growth,"locus YFR010W, strain ubp6, active compounds read low",0.984
same,normalized growth,"locus YGL078C, strain dbp3, active compounds read low",0.91 (active)
same,normalized growth,"locus YGL086W, strain mad1, active compounds read low",0.884 (active)
same,normalized growth,"locus YGL167C, strain pmr1, active compounds read low",0.997
same,normalized growth,"locus YGL173C, strain kem1, active compounds read low",0.979
same,normalized growth,"locus YGL227W, strain vid30, active compounds read low",0.981
same,normalized growth,"locus YGL240W, strain doc1, active compounds read low",0.916
same,normalized growth,"locus YGL248W, strain PDE1, active compounds read low",0.853 (active)
same,normalized growth,"locus YGL253W, strain hxk2, active compounds read low",0.932
same,normalized growth,"locus YGR135W, strain pre9, active compounds read low",0.821 (active)
same,normalized growth,"locus YGR252W, strain gcn5, active compounds read low",0.698 (active)
same,normalized growth,"locus YHR013C, strain ard1, active compounds read low",0.977
same,normalized growth,"locus YHR027C, strain rpn1, active compounds read low",0.995
same,normalized growth,"locus YHR030C, strain SLT2, active compounds read low",0.975 and 0.906
same,normalized growth,"locus YHR079C, strain IRE1 (second series), active compounds read low",0.969
same,normalized growth,"locus YHR079C, strain IRE1, active compounds read low",0.936
same,normalized growth,"locus YHR094C, strain hxt1, active compounds read low",0.96
same,normalized growth,"locus YHR129C, strain ARP1, active compounds read low",0.929
same,normalized growth,"locus YHR142W, strain chs7, active compounds read low",0.893
same,normalized growth,"locus YHR200W, strain rpn10, active compounds read low",0.904 (active)
same,normalized growth,"locus YIL066C, strain RNR3, active compounds read low",0.957
same,normalized growth,"locus YIL073C, strain SPO22, active compounds read low",0.886
same,normalized growth,"locus YIL125W, strain kgd1, active compounds read low",0.966
same,normalized growth,"locus YIR030C, strain dcg1, active compounds read low",0.961
same,normalized growth,"locus YJL092W, strain hpr5, active compounds read low",0.974
same,normalized growth,"locus YJL095W, strain BCK1 (second series), active compounds read low",0.987
same,normalized growth,"locus YJL095W, strain BCK1, active compounds read low",0.81 and 0.908
same,normalized growth,"locus YJL115W, strain asf1, active compounds read low",0.998
same,normalized growth,"locus YJL129C, strain trk1, active compounds read low",0.954
same,normalized growth,"locus YJL134W, strain LCB3, active compounds read low",0.98
same,normalized growth,"locus YJL154C, strain vps35, active compounds read low",0.982
same,normalized growth,"locus YJL164C, strain tpk1, active compounds read low",0.943
same,normalized growth,"locus YJL166W, strain qcr8, active compounds read low",0.951
same,normalized growth,"locus YJL168C, strain set2, active compounds read low",0.977
same,normalized growth,"locus YJL187C, strain SWE1 (second series), active compounds read low",0.879
same,normalized growth,"locus YJL187C, strain SWE1, active compounds read low",0.984
same,normalized growth,"locus YJR066W, strain TOR1, active compounds read low",0.836
same,normalized growth,"locus YKL009W, strain mrt4, active compounds read low",0.914
same,normalized growth,"locus YKL068W, active compounds read low",0.965
same,normalized growth,"locus YKL085W, strain MDH1 (second series), active compounds read low",0.968
same,normalized growth,"locus YKL085W, strain MDH1, active compounds read low",0.968
same,normalized growth,"locus YKL160W, strain elf1, active compounds read low",0.942
same,normalized growth,"locus YKR001C, strain vps1, active compounds read low",0.837 (active)
same,normalized growth,"locus YKR026C, strain gcn3, active compounds read low",0.981
same,normalized growth,"locus YKR091W, strain srl3, active compounds read low",0.984
same,normalized growth,"locus YLL001W, strain dnm1, active compounds read low",0.954
same,normalized growth,"locus YLL026W, active compounds read low",0.977
same,normalized growth,"locus YLL041C, strain sdh2, active compounds read low",0.983
same,normalized growth,"locus YLR027C, strain aat2, active compounds read low",0.965
same,normalized growth,"locus YLR039C, strain RIC1, active compounds read low",0.784
same,normalized growth,"locus YLR058C, strain SHM2, active compounds read low",0.906
same,normalized growth,"locus YLR102C, strain apc9, active compounds read low",0.975
same,normalized growth,"locus YLR113W, strain HOG1, active compounds read low",0.992
same,normalized growth,"locus YLR221C, strain rsa3, active compounds read low",0.929
same,normalized growth,"locus YLR258W, strain gsy2, active compounds read low",0.99
same,normalized growth,"locus YLR262C, strain YPT6 (second series), active compounds read low",0.881
same,normalized growth,"locus YLR268W, strain sec22, active compounds read low",0.9
same,normalized growth,"locus YLR320W, strain mms22, active compounds read low",0.919
same,normalized growth,"locus YLR330W, strain CHS5, active compounds read low",0.896 (active)
same,normalized growth,"locus YLR342W, strain FKS1 (second series), active compounds read low",0.876
same,normalized growth,"locus YLR342W, strain FKS1, active compounds read low",0.975
same,normalized growth,"locus YLR357W, strain rsc2, active compounds read low",0.95
same,normalized growth,"locus YLR371W, strain rom2, active compounds read low",0.993
same,normalized growth,"locus YLR384C, strain iki3, active compounds read low",0.989
same,normalized growth,"locus YLR418C, strain cdc73, active compounds read low",0.74 (active)
same,normalized growth,"locus YML016C, strain PPZ1, active compounds read low",0.959
same,normalized growth,"locus YML032C, strain rad52, active compounds read low",0.933
same,normalized growth,"locus YML120C, strain ndi1, active compounds read low",0.955
same,normalized growth,"locus YML124C, strain tub3, active compounds read low",0.974
same,normalized growth,"locus YMR058W, strain fet3, active compounds read low",0.952
same,normalized growth,"locus YMR078C, strain ctf18, active compounds read low",0.961
same,normalized growth,"locus YMR125W, strain sto1, active compounds read low",0.98
same,normalized growth,"locus YMR129W, active compounds read low",0.981
same,normalized growth,"locus YMR205C, strain PFK2, active compounds read low",0.972
same,normalized growth,"locus YMR223W, strain ubp8, active compounds read low",0.913
same,normalized growth,"locus YMR231W, strain pep5, active compounds read low",1
same,normalized growth,"locus YMR307W, strain GAS1, active compounds read low",0.706
same,normalized growth,"locus YNL067W, strain RPL9B, active compounds read low",0.87
same,normalized growth,"locus YNL071W, strain lat1, active compounds read low",0.924
same,normalized growth,"locus YNL183C, strain NPR1, active compounds read low",0.872
same,normalized growth,"locus YNL209W, strain ssb2, active compounds read low",0.987
same,normalized growth,"locus YNL233W, strain BNI4, active compounds read low",0.827 (active)
same,normalized growth,"locus YNL248C, strain rpa49, active compounds read low",0.94
same,normalized growth,"locus YNL250W, strain rad50, active compounds read low",0.944
same,normalized growth,"locus YNL271C, strain bni1, active compounds read low",0.941
same,normalized growth,"locus YNL298W, strain CLA4, active compounds read low",0.928
same,normalized growth,"locus YNL307C, strain MCK1, active compounds read low",0.847 (active)
same,normalized growth,"locus YNL322C, strain KRE1 (second series), active compounds read low",0.979
same,normalized growth,"locus YNR049C, strain mso1, active compounds read low",0.986
same,normalized growth,"locus YNR052C, strain pop2, active compounds read low",0.927
same,normalized growth,"locus YOL012C, strain htz1",0.948
same,normalized growth,"locus YOL147C, strain pex11, active compounds read low",0.934
same,normalized growth,"locus YOR001W, strain rrp6, active compounds read low",0.952
same,normalized growth,"locus YOR061W, strain CKA2, active compounds read low",0.985
same,normalized growth,"locus YOR069W, strain VPS5, active compounds read low",0.927
same,normalized growth,"locus YOR070C, strain gyp1, active compounds read low",0.975
same,normalized growth,"locus YOR080W, strain dia2, active compounds read low",0.993
same,normalized growth,"locus YOR083W, strain WHI5, active compounds read low",0.91
same,normalized growth,"locus YOR106W, strain vam3, active compounds read low",0.915
same,normalized growth,"locus YOR136W, strain idh2, active compounds read low",0.95
same,normalized growth,"locus YOR144C, strain elg1, active compounds read low",0.968
same,normalized growth,"locus YOR184W, strain ser1, active compounds read low",0.931
same,normalized growth,"locus YOR231W, strain MKK1, active compounds read low",0.934
same,normalized growth,"locus YOR265W, strain rbl2, active compounds read low",0.999
same,normalized growth,"locus YOR270C, strain vph1, active compounds read low",0.807
same,normalized growth,"locus YOR290C, strain snf2, active compounds read low",0.88
same,normalized growth,"locus YOR316C, strain cot1, active compounds read low",0.96
same,normalized growth,"locus YPL051W, strain arl3, active compounds read low",0.943
same,normalized growth,"locus YPL078C, strain atp4, active compounds read low",0.905
same,normalized growth,"locus YPL106C, strain sse1, active compounds read low",0.984
same,normalized growth,"locus YPL240C, strain hsp82, active compounds read low",0.984
same,normalized growth,"locus YPL241C, strain CIN2, active compounds read low",0.998
same,normalized growth,"locus YPL256C, strain CLN2, active compounds read low",0.922
same,normalized growth,"locus YPR119W, strain clb2, active compounds read low",0.973
same,normalized growth,"locus YPR141C, strain kar3, active compounds read low",0.967
same,normalized growth,"locus YPR163C, strain tif3, active compounds read low",0.794 (active)
same,normalized growth,"locus YPR167C, strain met16, active compounds read low",0.93
same,normalized growth,"strain wtn01, active compounds read low",0.911
